# Results reported in the supplement of paper PMC6992640.
# ± gives the standard deviation of the averaged measurements.
# Test system: UCD52 (cells of a triple-negative basal-like breast cancer xenograft)
# Experiment: cell viability (% of vehicle); higher = less cytotoxic
# Conditions: 10 µM; 72 h
# 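Also: PDX cells carrying CMV promoter-driven luciferase, viability read as total photon flux per second by IVIS imaging following D-luciferin, vehicle control 0.1% DMSO.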
row,SMILES,cell viability
1,CC(C)C(N)C(=O)OCCOCn1cnc2c(=O)nc(N)[nH]c21.Cl (stereo unspecified) [Valaciclovir HCl],91.8 ± 12
2,CC1CCOC2Cn3cc(C(=O)NCc4ccc(F)cc4F)c(=O)c(O)c3C(=O)N12 (stereo unspecified),139 ± 20
3,CC(S)C(=O)NCC(=O)O (stereo unspecified) [Tiopronin (Thiola)],93.7 ± 3.6
4,CCCCC(=O)OC1CCC2C3CCc4cc(O)ccc4C3CCC12C (stereo unspecified) [Estradiol valerate],90.6 ± 7.6
5,NC1CCCCC1N.O=C([O-])C(=O)[O-].[Pt+2] (stereo unspecified) [Oxaliplatin],137 ± 9.3
6,COc1cc(Nc2ncc3c(n2)-c2ccc(Cl)cc2C(c2c(F)cccc2OC)=NC3)ccc1C(=O)O [MLN8237 (Alisertib)],64.6 ± 12
7,C[N+](C)(CCOc1ccccc1)Cc1ccccc1.O=C(O)c1cc2ccccc2cc1[O-] [Bephenium Hydroxynaphthoate],89.6 ± 12
8,CCC(C(C)O)n1ncn(-c2ccc(N3CCN(c4ccc(OCC5COC(Cn6cncn6)(c6ccc(F)cc6F)C5)cc4)CC3)cc2)c1=O (stereo unspecified) [Posaconazole],74.8 ± 6.6
9,NC(=O)C1CCCc2c1[nH]c1ccc(Cl)cc21 (stereo unspecified),128 ± 12
10,Nc1cc(C(Cl)=C(Cl)Cl)c(S(N)(=O)=O)cc1S(N)(=O)=O [Clorsulon],116 ± 11
11,Nc1nc(=O)c2ncn(COC(CO)CO)c2[nH]1 [Ganciclovir],87.3 ± 5.8
12,CNNCc1ccc(C(=O)NC(C)C)cc1.Cl [Procarbazine HCl],79.7 ± 13
13,CC(=O)N1CCN(c2ccc(OCC3COC(Cn4ccnc4)(c4ccc(Cl)cc4Cl)O3)cc2)CC1 (stereo unspecified) [Ketoconazole],55.8 ± 5.3
14,COC(=O)C1=C(C)NC(C)=C(C(=O)OC(C)C)C1c1cccc2nonc12 (stereo unspecified) [Isradipine (Dynacirc)],76.2 ± 9.4
15,Br.CN1CCCC1Cc1c[nH]c2ccc(CCS(=O)(=O)c3ccccc3)cc12 (stereo unspecified) [Eletriptan HBr],87 ± 9.9
16,CCN(CC)CCOC(=O)C(c1ccccc1)c1ccccc1.Cl [Adiphenine HCl],92.2 ± 7.6
17,CCCN1CCCCC1C(=O)Nc1c(C)cccc1C.Cl.O (stereo unspecified) [Ropivacaine hydrochloride monohydrate],96.2 ± 12

# Test system: WHIM2 (cells of a triple-negative basal-like breast cancer xenograft)
# Experiment: as above
# Conditions: 10 µM; 72 h
row,SMILES,cell viability
1,COC(=O)C(c1ccccc1Cl)N1CCc2sccc2C1.O=S(=O)(O)O (stereo unspecified) [Clopidogrel],80.012 ± 0.0022
2,CC(C)(C)C(=O)C(Oc1ccc(Cl)cc1)n1ccnc1 (stereo unspecified) [Climbazole],121 ± 6.3
3,CCCN(CCC)CCc1cccc2c1CC(=O)N2.Cl [Ropinirole HCl],91.6 ± 38
4,CCCC(=O)Nc1ccc(OCC(O)CNC(C)C)c(C(C)=O)c1.Cl (stereo unspecified) [Acebutolol HCl],98.7 ± 8.9
5,O=C(O)C=Cc1ccccc1 [Cinnamic acid],105 ± 15
6,Nc1nc(=O)c2nc(CNc3ccc(C(=O)NC(CCC(=O)O)C(=O)O)cc3)cnc2[nH]1 (stereo unspecified) [Folic acid],96.1 ± 4.2
7,OCC(O)CN1CCN(c2ccccc2)CC1 (stereo unspecified) [Dropropizine],99.3 ± 20
8,CN(C)CCC(c1ccccc1)c1ccccn1.O=C(O)C=CC(=O)O (stereo unspecified) [Pheniramine Maleate],97.8 ± 24
9,CC(C)(C)c1cc(NC(=O)Nc2ccc(-c3cn4c(n3)sc3cc(OCCN5CCOCC5)ccc34)cc2)no1 [Quizartinib (AC220)],74.2 ± 3.8
10,O=c1nc[nH]c2c1ncn2C1CCC(CO)O1 (stereo unspecified) [Didanosine],98.5 ± 22
11,CC1(C)SC2C(NC(=O)Cc3ccccc3)C(=O)N2C1C(=O)[O-].[Na+] (stereo unspecified) [Penicillin G Sodium],108 ± 14
12,CCCCC(=O)N(Cc1ccc(-c2ccccc2-c2nnn[nH]2)cc1)[C@H](C(=O)O)C(C)C.CCOC(=O)[C@H](C)C[C@@H](Cc1ccc(-c2ccccc2)cc1)NC(=O)CCC(=O)O,93.4 ± 8.2
13,Clc1ccc(COC(Cn2ccnc2)c2ccc(Cl)cc2Cl)c(Cl)c1 (stereo unspecified) [Miconazole],99.6 ± 24
14,O=C(O)[C@H](O)[C@@H](O)C(=O)O.c1cnc2cc3c(cc2n1)C1CNC[C@@H]3C1 [Varenicline Tartrate],106 ± 5.1
15,CN(C)CCC(c1ccc(Cl)cc1)c1ccccn1.O=C(O)C=CC(=O)O (stereo unspecified) [Chlorpheniramine Maleate],82.8 ± 11
16,Nc1nc(CC(=O)Nc2ccc(CCNCC(O)c3ccccc3)cc2)cs1 (stereo unspecified) [Mirabegron (YM178)],97 ± 19
17,CCCS(=O)c1ccc2nc(NC(=O)OC)[nH]c2c1 (stereo unspecified) [Albendazole Oxide],112 ± 34
18,C=C1C(CO)C(O)CC1n1cnc2c(=O)nc(N)[nH]c21.O (stereo unspecified) [Entecavir Hydrate],81.3 ± 11
19,Cc1ccccc1C(OCCN(C)C)c1ccccc1.O=C(O)CC(O)(CC(=O)O)C(=O)O (stereo unspecified) [Orphenadrine Citrate],83.3 ± 17
20,CCC(C)C(=O)OC1CC(C)C=C2C=CC(C)C(CCC3CC(O)CC(=O)O3)C21 (stereo unspecified) [Lovastatin],71.5 ± 6.6

row,SMILES,cell viability
1,CN1CCC(=C2c3ccccc3CCc3sccc32)CC1.O=C(O)CC(O)C(=O)O [Pizotifen Malate],68.9 ± 11
2,COCCCOc1cc(CC(CC(N)C(O)CC(C(=O)NCC(C)(C)C(N)=O)C(C)C)C(C)C)ccc1OC.COCCCOc1cc(CC(CC(N)C(O)CC(C(=O)NCC(C)(C)C(N)=O)C(C)C)C(C)C)ccc1OC.O=C(O)C=CC(=O)O (stereo unspecified) [Aliskiren Hemifumarate],123 ± 14
3,CC(C)C(N)C(=O)OCCOCn1cnc2c(=O)nc(N)[nH]c21.Cl (stereo unspecified) [Valaciclovir HCl],102 ± 19
4,CC1CCOC2Cn3cc(C(=O)NCc4ccc(F)cc4F)c(=O)c(O)c3C(=O)N12 (stereo unspecified),120 ± 15
5,CC(S)C(=O)NCC(=O)O (stereo unspecified) [Tiopronin (Thiola)],103 ± 14
6,CCCCC(=O)OC1CCC2C3CCc4cc(O)ccc4C3CCC12C (stereo unspecified) [Estradiol valerate],88.9 ± 8.9
7,NC1CCCCC1N.O=C([O-])C(=O)[O-].[Pt+2] (stereo unspecified) [Oxaliplatin],108 ± 14
8,COc1cc(Nc2ncc3c(n2)-c2ccc(Cl)cc2C(c2c(F)cccc2OC)=NC3)ccc1C(=O)O [MLN8237 (Alisertib)],80.1 ± 8.5
9,C[N+](C)(CCOc1ccccc1)Cc1ccccc1.O=C(O)c1cc2ccccc2cc1[O-] [Bephenium Hydroxynaphthoate],112 ± 22
10,CCC(C(C)O)n1ncn(-c2ccc(N3CCN(c4ccc(OCC5COC(Cn6cncn6)(c6ccc(F)cc6F)C5)cc4)CC3)cc2)c1=O (stereo unspecified) [Posaconazole],86.8 ± 13
11,NC(=O)C1CCCc2c1[nH]c1ccc(Cl)cc21 (stereo unspecified),141 ± 7.4
12,Nc1cc(C(Cl)=C(Cl)Cl)c(S(N)(=O)=O)cc1S(N)(=O)=O [Clorsulon],112 ± 14
13,Nc1nc(=O)c2ncn(COC(CO)CO)c2[nH]1 [Ganciclovir],93.5 ± 46
14,CNNCc1ccc(C(=O)NC(C)C)cc1.Cl [Procarbazine HCl],98 ± 16
15,CC(=O)N1CCN(c2ccc(OCC3COC(Cn4ccnc4)(c4ccc(Cl)cc4Cl)O3)cc2)CC1 (stereo unspecified) [Ketoconazole],172 ± 25
16,COC(=O)C1=C(C)NC(C)=C(C(=O)OC(C)C)C1c1cccc2nonc12 (stereo unspecified) [Isradipine (Dynacirc)],92.5 ± 11
17,Br.CN1CCCC1Cc1c[nH]c2ccc(CCS(=O)(=O)c3ccccc3)cc12 (stereo unspecified) [Eletriptan HBr],83.3 ± 4.5
18,CCN(CC)CCOC(=O)C(c1ccccc1)c1ccccc1.Cl [Adiphenine HCl],92.4 ± 9.5
19,CCCN1CCCCC1C(=O)Nc1c(C)cccc1C.Cl.O (stereo unspecified) [Ropivacaine hydrochloride monohydrate],90.8 ± 14
